“And” between values parts separate entries of the source, which are not always exact repeats. Equal entries are not always repeated. For some of these results: Results with a measured potency or affinity are listed apart.
Tests used:
Set-up in all cases: scale not given: direction of the effect not stated beside the values
[1] = target: Protein translocase subunit SecA (Escherichia coli (strain K12)) (UniProt P10408); assay: Assay to Identify E. coli SecA ATPase Inhibitors; assay type: functional; conditions: 30 µM
[2] = target: T1, Ubiquitin-activating enzyme e1, putative (Leishmania donovani (strain BPK282A1)) (UniProt E9BSI1); assay: Leishmania donovani Ubiquitin Activating Enzyme (LdE1); assay type: functional; conditions: 30 µM
T1 sequence (whole entry): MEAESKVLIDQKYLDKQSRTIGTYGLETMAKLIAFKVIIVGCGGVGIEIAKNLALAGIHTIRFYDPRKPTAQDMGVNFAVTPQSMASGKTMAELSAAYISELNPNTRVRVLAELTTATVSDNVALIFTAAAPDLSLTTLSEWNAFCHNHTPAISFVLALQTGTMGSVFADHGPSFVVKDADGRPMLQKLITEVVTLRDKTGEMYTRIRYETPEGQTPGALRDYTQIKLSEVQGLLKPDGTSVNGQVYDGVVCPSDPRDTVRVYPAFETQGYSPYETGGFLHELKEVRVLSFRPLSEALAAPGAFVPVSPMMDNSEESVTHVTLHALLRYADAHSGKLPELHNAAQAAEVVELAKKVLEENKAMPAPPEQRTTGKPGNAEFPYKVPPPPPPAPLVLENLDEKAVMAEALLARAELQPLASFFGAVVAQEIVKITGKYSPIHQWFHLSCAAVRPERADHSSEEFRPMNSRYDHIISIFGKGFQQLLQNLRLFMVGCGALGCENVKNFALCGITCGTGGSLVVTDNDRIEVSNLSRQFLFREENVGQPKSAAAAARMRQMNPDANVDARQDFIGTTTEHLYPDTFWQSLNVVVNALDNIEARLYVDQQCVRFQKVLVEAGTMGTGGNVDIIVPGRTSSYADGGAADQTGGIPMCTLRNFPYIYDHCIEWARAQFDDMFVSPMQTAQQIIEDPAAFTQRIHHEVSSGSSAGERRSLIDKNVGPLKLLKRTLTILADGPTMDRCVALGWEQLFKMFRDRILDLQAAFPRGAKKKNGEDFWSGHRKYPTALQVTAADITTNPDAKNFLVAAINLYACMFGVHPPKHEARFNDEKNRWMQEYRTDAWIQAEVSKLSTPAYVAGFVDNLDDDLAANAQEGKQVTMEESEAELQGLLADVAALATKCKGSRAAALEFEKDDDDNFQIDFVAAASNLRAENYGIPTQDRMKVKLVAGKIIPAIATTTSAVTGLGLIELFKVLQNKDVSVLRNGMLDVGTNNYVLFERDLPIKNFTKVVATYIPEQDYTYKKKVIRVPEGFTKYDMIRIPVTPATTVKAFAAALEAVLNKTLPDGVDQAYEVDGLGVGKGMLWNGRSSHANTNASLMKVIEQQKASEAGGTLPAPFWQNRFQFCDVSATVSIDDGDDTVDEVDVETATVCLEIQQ

[3] = target: AMP-activated protein kinase, AMPK (Homo sapiens) (UniProt P54646+O43741+P54619+Q9UGJ0+Q9Y478+Q13131+Q9UGI9); assay: AMP-dependent Kinase enzyme assay. An in vitro enzyme assay that detects ADP turnover that is directly proportional to AMPK activity. This uses naive AMPK that is activated during the assay with MK-8722; assay type: functional; conditions: 30 µM
[4] = target: Sialic acid-binding Ig-like lectin 9 (Homo sapiens) (UniProt Q9Y336); assay: Hs-Siglec9 ALPHAscreen SOP 20170721; conditions: 10 µM
Trypanosoma cruzi = assay: Trypanosoma cruzi phosphomannomutase and mannose-1-phosphate guanylyltransferase assay; assay type: functional; conditions: 10 µM
[5] = target: T2, Arginase-2, mitochondrial (Homo sapiens) (UniProt P78540); assay: in vitro enzyme assay to detect the production of urea directly proportional to the activity of Arginase II; assay type: functional; conditions: 33.3 µM; further: in the data most compounds retested in dose-response had high values
T2 sequence (whole entry): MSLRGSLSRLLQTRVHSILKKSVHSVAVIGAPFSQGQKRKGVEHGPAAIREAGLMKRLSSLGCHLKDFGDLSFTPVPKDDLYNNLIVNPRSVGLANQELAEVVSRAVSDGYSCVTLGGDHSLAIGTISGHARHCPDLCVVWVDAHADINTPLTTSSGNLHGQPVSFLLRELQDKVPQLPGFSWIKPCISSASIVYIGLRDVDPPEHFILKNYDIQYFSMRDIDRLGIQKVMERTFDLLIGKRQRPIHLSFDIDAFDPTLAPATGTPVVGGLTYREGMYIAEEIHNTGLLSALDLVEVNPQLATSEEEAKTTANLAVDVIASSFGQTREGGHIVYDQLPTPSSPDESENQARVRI

[6] = target: T3, Proteasome subunit beta (Trypanosoma cruzi) (UniProt O96673); assay: Trypanosoma cruzi proteasome chymotrypsin-like activity (TcProtChymo) assay.; further: in the data most compounds retested in dose-response had high values; assay type: functional; conditions: 9.37 µM
T3 sequence (whole entry): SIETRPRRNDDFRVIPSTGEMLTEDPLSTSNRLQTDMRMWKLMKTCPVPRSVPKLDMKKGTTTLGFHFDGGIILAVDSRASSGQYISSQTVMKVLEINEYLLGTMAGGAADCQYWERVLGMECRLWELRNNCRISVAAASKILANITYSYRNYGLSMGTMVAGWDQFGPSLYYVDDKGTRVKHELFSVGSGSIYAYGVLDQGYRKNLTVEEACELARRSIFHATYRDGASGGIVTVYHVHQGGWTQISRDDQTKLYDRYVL

N/A = assay: Trypanosoma cruzi proteasome luciferase counter-screen; assay type: functional; conditions: 9.37 µM
Homo sapiens = organism: Homo sapiens; assay: To identify inhibition of the IFN signalling (Jak-Stat) pathway via expression of an eGFP reporter gene under the control of an IFN-stimulated response element (ISRE) containing MxA promoter.; assay type: functional; conditions: 30 µM
[7] = target: T4, Tyrosyl-tRNA synthetase, putative (Trypanosoma cruzi (strain CL Brener)) (UniProt Q4DSP6); assay: Trypanosoma cruzi tyrosyl tRNA synthetase (TcYRS) _High Tyrosine SOP; assay type: functional; conditions: 30 µM; further: in the data most compounds retested in dose-response had high values
T4 sequence (whole entry): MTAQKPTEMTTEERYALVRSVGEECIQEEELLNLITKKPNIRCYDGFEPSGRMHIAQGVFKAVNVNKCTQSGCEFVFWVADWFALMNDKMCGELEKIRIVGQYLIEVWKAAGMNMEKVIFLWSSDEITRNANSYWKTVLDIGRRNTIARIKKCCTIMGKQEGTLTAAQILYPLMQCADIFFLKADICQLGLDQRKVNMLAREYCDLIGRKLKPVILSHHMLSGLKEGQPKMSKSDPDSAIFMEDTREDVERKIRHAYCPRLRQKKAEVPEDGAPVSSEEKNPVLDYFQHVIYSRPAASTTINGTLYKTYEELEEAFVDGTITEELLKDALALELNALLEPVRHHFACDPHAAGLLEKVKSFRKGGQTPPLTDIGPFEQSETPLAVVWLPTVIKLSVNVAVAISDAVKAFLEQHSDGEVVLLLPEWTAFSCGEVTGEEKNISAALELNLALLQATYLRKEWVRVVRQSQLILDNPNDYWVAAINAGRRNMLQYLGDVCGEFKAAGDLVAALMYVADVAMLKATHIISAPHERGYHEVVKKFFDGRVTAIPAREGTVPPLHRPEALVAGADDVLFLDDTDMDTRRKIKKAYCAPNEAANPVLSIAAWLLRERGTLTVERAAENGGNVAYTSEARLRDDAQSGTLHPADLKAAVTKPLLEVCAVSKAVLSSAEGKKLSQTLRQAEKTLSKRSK

[8] = target: T4, Tyrosyl-tRNA synthetase, putative (Trypanosoma cruzi (strain CL Brener)); assay: Trypanosoma cruzi tyrosyl tRNA synthetase (TcYRS) SOP; assay type: functional; conditions: 30 µM
[9] = target: Chromo domain-containing protein 1 (Saccharomyces cerevisiae (strain ATCC 204508 / S288c) (Baker's yeast)) (UniProt P32657); assay: ScCHD-1 Enzyme Inhibition Assay; assay type: functional; conditions: 30 µM; further: in the data most compounds retested in dose-response had high values
Sequence of Chromo domain-containing protein 1 (Saccharomyces cerevisiae (strain ATCC 204508 / S288c) (Baker's yeast)) (P32657 whole entry, the tested form may be a part): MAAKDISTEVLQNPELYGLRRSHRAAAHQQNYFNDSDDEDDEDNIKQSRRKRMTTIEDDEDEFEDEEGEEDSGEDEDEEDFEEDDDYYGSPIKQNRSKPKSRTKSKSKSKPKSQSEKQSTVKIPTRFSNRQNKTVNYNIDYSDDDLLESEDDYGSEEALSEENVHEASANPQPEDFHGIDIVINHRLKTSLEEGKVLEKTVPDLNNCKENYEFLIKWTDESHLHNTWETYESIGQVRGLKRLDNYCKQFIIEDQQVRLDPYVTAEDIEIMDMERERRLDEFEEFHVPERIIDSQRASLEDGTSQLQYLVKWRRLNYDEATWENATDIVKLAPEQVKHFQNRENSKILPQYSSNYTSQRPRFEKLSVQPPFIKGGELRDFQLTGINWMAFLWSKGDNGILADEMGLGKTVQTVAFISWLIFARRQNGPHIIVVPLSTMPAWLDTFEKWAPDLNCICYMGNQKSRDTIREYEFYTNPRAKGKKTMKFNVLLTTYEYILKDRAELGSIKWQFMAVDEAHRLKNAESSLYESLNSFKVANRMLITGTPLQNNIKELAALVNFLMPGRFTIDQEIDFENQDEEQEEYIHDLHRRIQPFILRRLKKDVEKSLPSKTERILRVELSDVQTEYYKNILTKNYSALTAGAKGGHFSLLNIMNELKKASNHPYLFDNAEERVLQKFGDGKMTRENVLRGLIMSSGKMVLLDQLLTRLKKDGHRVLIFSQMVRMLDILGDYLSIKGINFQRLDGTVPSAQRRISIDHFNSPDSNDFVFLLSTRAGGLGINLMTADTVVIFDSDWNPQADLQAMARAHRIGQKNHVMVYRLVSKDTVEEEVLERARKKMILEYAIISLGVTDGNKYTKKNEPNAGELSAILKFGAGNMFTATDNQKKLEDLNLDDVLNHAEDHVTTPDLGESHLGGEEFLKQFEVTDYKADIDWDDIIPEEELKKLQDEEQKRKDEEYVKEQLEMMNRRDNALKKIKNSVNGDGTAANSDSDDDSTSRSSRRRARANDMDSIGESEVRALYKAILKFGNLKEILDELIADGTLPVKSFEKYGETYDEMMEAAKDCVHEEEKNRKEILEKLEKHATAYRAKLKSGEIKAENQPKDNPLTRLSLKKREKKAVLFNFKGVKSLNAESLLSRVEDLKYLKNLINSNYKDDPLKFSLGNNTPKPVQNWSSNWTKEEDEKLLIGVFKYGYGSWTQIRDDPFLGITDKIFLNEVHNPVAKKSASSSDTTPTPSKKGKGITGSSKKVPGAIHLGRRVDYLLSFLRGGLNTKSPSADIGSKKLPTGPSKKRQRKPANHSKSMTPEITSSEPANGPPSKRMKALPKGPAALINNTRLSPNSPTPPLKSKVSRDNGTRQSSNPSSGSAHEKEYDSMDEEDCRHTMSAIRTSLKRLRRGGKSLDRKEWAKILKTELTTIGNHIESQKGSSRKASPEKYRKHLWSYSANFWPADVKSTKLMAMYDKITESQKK

Sequence of Sialic acid-binding Ig-like lectin 9 (Homo sapiens) (Q9Y336 whole entry): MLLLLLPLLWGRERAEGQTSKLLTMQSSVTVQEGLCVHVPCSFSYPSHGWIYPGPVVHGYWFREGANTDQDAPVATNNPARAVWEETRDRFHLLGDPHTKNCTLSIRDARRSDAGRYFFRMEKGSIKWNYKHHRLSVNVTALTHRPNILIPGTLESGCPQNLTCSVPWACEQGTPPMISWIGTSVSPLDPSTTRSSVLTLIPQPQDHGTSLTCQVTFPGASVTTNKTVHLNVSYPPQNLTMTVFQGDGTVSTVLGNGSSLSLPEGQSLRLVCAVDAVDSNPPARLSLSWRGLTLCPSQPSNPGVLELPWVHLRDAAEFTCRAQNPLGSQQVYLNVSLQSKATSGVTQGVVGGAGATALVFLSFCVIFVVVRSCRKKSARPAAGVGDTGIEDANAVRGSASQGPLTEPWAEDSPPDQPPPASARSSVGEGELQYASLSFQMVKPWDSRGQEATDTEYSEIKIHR
Sequence of Protein translocase subunit SecA (Escherichia coli (strain K12)) (P10408 whole entry): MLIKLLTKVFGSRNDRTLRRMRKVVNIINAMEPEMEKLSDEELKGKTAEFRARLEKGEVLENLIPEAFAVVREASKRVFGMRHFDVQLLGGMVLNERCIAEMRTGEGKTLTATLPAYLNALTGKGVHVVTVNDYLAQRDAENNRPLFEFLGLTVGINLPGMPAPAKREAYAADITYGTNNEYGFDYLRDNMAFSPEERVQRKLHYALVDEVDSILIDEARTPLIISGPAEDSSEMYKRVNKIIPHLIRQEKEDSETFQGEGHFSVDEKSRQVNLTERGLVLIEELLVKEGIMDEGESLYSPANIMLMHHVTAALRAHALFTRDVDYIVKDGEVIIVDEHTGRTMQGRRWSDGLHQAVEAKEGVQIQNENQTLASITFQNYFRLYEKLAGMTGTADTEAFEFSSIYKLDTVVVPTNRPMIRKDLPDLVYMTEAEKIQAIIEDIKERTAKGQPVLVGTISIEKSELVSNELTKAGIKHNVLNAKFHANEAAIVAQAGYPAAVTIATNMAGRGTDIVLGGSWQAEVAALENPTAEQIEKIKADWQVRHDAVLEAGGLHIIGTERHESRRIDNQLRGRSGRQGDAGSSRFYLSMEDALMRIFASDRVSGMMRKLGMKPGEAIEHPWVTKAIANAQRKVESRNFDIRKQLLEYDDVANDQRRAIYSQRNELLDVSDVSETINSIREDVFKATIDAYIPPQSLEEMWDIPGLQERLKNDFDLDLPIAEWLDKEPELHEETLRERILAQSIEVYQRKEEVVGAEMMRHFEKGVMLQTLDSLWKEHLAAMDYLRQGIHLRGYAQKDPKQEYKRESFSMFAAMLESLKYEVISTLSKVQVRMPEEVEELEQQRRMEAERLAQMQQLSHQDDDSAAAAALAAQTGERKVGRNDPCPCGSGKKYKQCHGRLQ

Row | SMILES | Percent Effect [1] [%] | Percent Effect [2] [%] | Percent Effect [3] [%] | Percent Effect [4] [%] | Percent Effect (Trypanosoma cruzi) [%] | Percent Effect [5] [%] | Percent Effect [6] | Percent Effect (N/A) | Percent Effect (Homo sapiens) [%] | Percent Effect [7] [%] | Percent Effect [8] [%] | Percent Effect [9] [%]
1 | Cc1cnn(CC2CCCN2CC(=O)N(C)Cc2ccc(C)o2)c1 (stereo not drawn) | -0.338 | 0 | -4.82 | 2.25 | 5.21 | 0.476 | 34.4% and 30.7% and 30.2% | 12.9% and 15.3% | -9.55 | 5.82 | 7.32 | -2.6
2 | O=C(c1ccc(C2CCCO2)s1)N1Cc2ccccc2C1 (stereo not drawn) | -2.89 | -2.7 | -1.29 | 1.79 | -4.25 | -2.86 | 55.5% and 35.5% and 40.2% | 23.5% and 18.5% | -5.94 | -2.65 | 0 | 2.95
3 | O=C(c1cn(-c2ccccc2Cl)nn1)N1CCCSCC1 | -4.85 | 16.2 | -2.86 | 38.1 | 5.57 | 3.72 | 49.8% and 55.2% and 47.1% | 26.3% and 26% | 0.244 | 2.15 | 16.1 | -4.55
4 | Cn1cc(-c2cnc(N3CCCC3)nc2)cc1C(=O)O | -4.18 | 8.11 | 4.07 | 6.18 | 6.05 | 22.9 | 95.3% and 96.7% and 97.6% | 80% and 80.9% | -5.85 | 5.94 | 13.4 | -8.33
5 | COc1cccc(-c2nc(C)c(C(=O)NC(CO)CCSC)s2)c1 (stereo not drawn) | -3.43 | 1.33 | 7.43 | 6.12 | -2.36 | -11.4 | 30.1% and 33.3% and 30.7% | 26.5% and 29.5% | 15.6 | 4.23 | 7.69 | -7.42
6 | Cc1nc(CN2C[C@@H]3CN(C(=O)c4cccn4C)C[C@@H]3C2=O)cs1 | 1.08 | 13.5 | 1.31 | -6.65 | -4.2 | -0.955 | 13.3% and 13.5% and 30.8% | 6.13% and 6.46% | 11.3 | 3.24 | 15.4 | -1.02
7 | Cc1cc(N2CCN(CC(=O)N(C)C)CC2)nc(-c2ccncc2)n1 | -6.79 | 23.7 | -6.29 | -5.92 | 11 | -11.8 | 35.2% and 34.4% and 30.2% | 18.5% and 14.6% | 5.2 | 20.2 | 28.6 | -6.26
8 | Cc1cc(S(=O)(=O)Nc2cccc(-n3cccc3)c2)sc1C(=O)O | 1.39 | 0 | 12.1 | 7.4 | 4.99 | -0.248 | 36.5% and 37.6% and 37.3% | 19.1% and 16.4% | -6.8 | -43 | -38.3 | 32.5
9 | CC(C)c1n[nH]c(C(=O)Nc2ccncc2)c1Br | -1.59 | 7.59 | 60 | 0.333 | -3.31 | 4.18 | 97% and 96.6% and 95.9% | 81.8% and 83.2% | 58.2 | 4.43 | 8.86 | -3.82
10 | CCCC(NC(=O)c1cc(C)n(C2CC2)c1C)c1nnn[nH]1 (stereo not drawn) | -6.85 | 8 | -2.47 | 18.2 | 6.13 | 11.5 | 41.1% and 40.1% and 33.4% | 13.1% and 10.6% | 14.1 | 8.2 | 11.1 | -4.79
11 | CC(O)CNCc1ccc(OCc2ccc3c(c2)OCCO3)cc1 (stereo not drawn) | 0.112 | 10.5 | 0.644 | -9.17 | -3.6 | -2.37 | 61.5% and 58.6% and 62.4% | 31.4% and 28.6% | -4.62 | 1.06 | 5.2 | -3.79
12 | N#Cc1cccnc1N1CCC2(CCCN(C3CCOCC3)C2=O)C1 (stereo not drawn) | -3.31 | 5.48 | 0.329 | 1.41 | 2.58 | -3.99 | 8.82% | – | 7.98 | 1.04 | 1.24 | -4.64
13 | Cc1cc(C(=O)N2CCc3nnc(N)cc3C2)c(C)n1-c1cccnc1 | -9.46 | -46.8 | -58.5 | 7.86 | 0.923 | -2.37 | 33.5% and 37.5% and 48.3% | 14.7% and 15.2% | 12.2 | 9.38 | 10.1 | -5.27
14 | CCc1nc(CN2CCCN(C(=O)CCc3ccco3)CC2)cs1 | -4.67 | 8.86 | -0.445 | -5.08 | 5.64 | -4.95 | 56.6% and 53% and 44.8% | 0.501% and 5.84% | 3.92 | 7.29 | 15.2 | -32.7
15 | CN(C)C(=O)C1CN(Cc2c[nH]cn2)CCN(C2CCOCC2)C1 (stereo not drawn) | -7.04 | 12.2 | 8.74 | 1.93 | 0.198 | 8.12 | 6.24% | – | 15.9 | 6.45 | 16.9 | -11.5
16 | CC(C)(NCC(=O)NCCC#N)c1ccc2c(c1)OCCO2 | -3.57 | 27 | -8.79 | 1.26 | 3.49 | -8.42 | 17.3% | – | 3.81 | 4.43 | 23.5 | -9.99
17 | O=C(Nc1ccc(F)c(Br)c1)N1CCCC1 | -2.64 | -2.7 | 4.93 | -0.317 | -4.49 | 2.92 | 53.1% and 53% and 53.3% | 8.61% and 7.62% | 18.2 | -34.6 | 3.66 | -3.18
18 | O=C(c1cccnc1-n1cncn1)N1CCc2ccccc2C1 | -1.58 | 16.2 | -4 | 13.4 | 4.25 | 1.91 | 8.1% | – | 4.11 | 5.82 | 9.76 | -2.56
19 | COc1cccc(S(=O)(=O)NC(=O)COC2CCCC2)c1 | -1.91 | 20.8 | 2.89 | 10.4 | 2.06 | 2.85 | 10.6% | – | 3.15 | 8.74 | 24.4 | -6.86

Reference: ChEMBL document CHEMBL3988442, “University of Dundee, Small-Polar-MMV Screening Library” (2021)
